The subject of one assay is WaGa. Description: qHTS assay to identify novel small-molecules to repurpose for Merkel cell carcinoma treatment (AID 1296009). Note: nearly all actives have a fitted effect of over 60% in size. Note: potency is the fitted concentration of half-maximal effect. The settings on record: MCC and control cell lines, CellTiter-Glo viability, 72 h; series mostly up to 46 µM. An outline of the steps: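 Cell viability measured by CellTiter-Glo following 72 hr compound treatment at 37 degree celsius, with NPC and MIPE libraries tested in 8- and 11-point concentration series.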
Background: qHTS replaces the single test concentration by a dilution series.

A further assay has as its system C33A. The assay is described as follows: Primary qHTS to identify gynecologic anti-cancer compounds using libraries of approved drugs and bioactive compounds (AID 1345084). Note: nearly all actives have a fitted effect of over 55% in size. The settings on record: Gynecologic cancer cell panel viability, ATPlite luminescence, 48 h; series mostly up to 57.5 µM. An outline of the steps:
(§1)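 Cell viability after 48 h drug treatment, ATPlite luminescence readout; five doses.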

The subject of another assay is CAOV3. The assay is described as above. The following applies: Gynecologic cancer cell panel viability, ATPlite luminescence, 48 h; series mostly up to 57.5 µM. An outline of the steps:
as §1
A general note: Cellular ATP, detected with luciferase, serves as a proxy for viable cell number.

The next assay has as its system CASKI. The description is as above. The settings on record: Gynecologic cancer cell panel viability, ATPlite luminescence, 48 h; series mostly up to 57.5 µM. An outline of the steps:
as §1

In the next assay the test system is Es-2. Described as above. The following applies: Gynecologic cancer cell panel viability, ATPlite luminescence, 48 h; series mostly up to 57.5 µM. An outline of the steps: as §1
A further assay has as its system HeLa. The description is as above. The settings on record: Gynecologic cancer cell panel viability, ATPlite luminescence, 48 h; series mostly up to 57.5 µM. An outline of the steps: as §1
For another assay, the system named is Hek293T. The assay is described as above. The settings on record: Gynecologic cancer cell panel viability, ATPlite luminescence, 48 h, control line for the selectivity index; series mostly up to 57.5 µM. An outline of the steps: as §1
For another assay, the system named is JEG-3. The assay is described as above. The following applies: Gynecologic cancer cell panel viability, ATPlite luminescence, 48 h; series mostly up to 57.5 µM. An outline of the steps: as §1
In the next assay the test system is OV90. Described as above. The following applies: Gynecologic cancer cell panel viability, ATPlite luminescence, 48 h; series mostly up to 57.5 µM. An outline of the steps:
as §1

In another assay the test system is PA-1. The assay is described as above. The settings on record: Gynecologic cancer cell panel viability, ATPlite luminescence, 48 h; series mostly up to 57.5 µM. An outline of the steps:
as §1

The test system of the next assay is SKOV3. The assay is described as above. The settings on record: Gynecologic cancer cell panel viability, ATPlite luminescence, 48 h; series mostly up to 57.5 µM. An outline of the steps:
as §1

The test system of a further assay is Tov-21-G. The description is as above. The following applies: Gynecologic cancer cell panel viability, ATPlite luminescence, 48 h; series mostly up to 57.5 µM. An outline of the steps:
as §1

The next assay concerns Tov112D. Described as above. The settings on record: Gynecologic cancer cell panel viability, ATPlite luminescence, 48 h; series mostly up to 57.5 µM. An outline of the steps: as §1

Records with an inconclusive call do not appear. Values without a mark were called inactive. Activity calls are given as the source filed them. Calls come from the whole dose curve; as a rule, active = well fitted curve in the direction sought with a large enough effect; inconclusive = small, poorly fitted or top-dose-only effect, or another doubt; inactive = no such curve, though single readings can be large; an effect the other way counts as inactive or inconclusive.

`c1ccc2c(CN3CCNCC3)cccc2c1`: the Potency entry with WaGa was “inactive”.

`COc1cc2cc(c1Cl)N(C)C(=O)C[C@H](OC(=O)C(C)C)[C@]1(C)O[C@H]1[C@H](C)[C@@H]1C[C@@](O)(NC(=O)O1)[C@H](OC)C=CC=C(C)C2`: in the assay with WaGa, the Potency entry was “inactive”.

For `O=C(Oc1ccc([N+](=O)[O-])cc1)N1CCN(Cc2cccc(Oc3ccccc3)c2)CC1`, the Potency entry in the assay on WaGa, in the assay with C33A, with CAOV3, in the assay on CASKI, in the assay on Es-2 and with HeLa was “inactive” each time. Further, the Potency entry with Hek293T, in the assay with JEG-3, in the assay on OV90, in the assay on PA-1, with SKOV3 and in the assay on Tov-21-G was “inactive” in each case. For the same molecule, in the assay on Tov112D, the Potency result is “inactive”.

Consider `COC1=CC(C)=C[C@@H](C)[C@@H](O)[C@@H](C)CC(C)=CC=C[C@H](OC)[C@H]([C@@H](C)[C@@H](O)[C@H](C)[C@@]2(O)C[C@@H](O)[C@H](C)[C@@H](C(C)C)O2)OC1=O`, for which, in the assay on WaGa, the Potency was 118 nM (active).

Consider `CCc1c(C(=O)C(N)=O)c2c(OCC(=O)O)cccc2n1Cc1ccccc1`, for which the Potency entry with WaGa, in the assay on C33A, in the assay with CAOV3, in the assay on CASKI, with Es-2 and with HeLa was “inactive” throughout. Besides, the Potency entry in the assay with Hek293T, with JEG-3, with OV90, in the assay on PA-1, in the assay on SKOV3 and in the assay with Tov-21-G was “inactive” throughout. Besides, the Potency entry in the assay on Tov112D was “inactive”.

As to `CCC(=O)OC1CCC2C3CCC4=CC(=O)CC[C@@]4(C)C3CC[C@]12C` (some centres undefined), the Potency result in the assay on WaGa is “inactive”.

`COc1ccc(CC2NCCc3cc(OC)c(OC)cc32)cc1OC` (centres undefined): the Potency result with WaGa was “inactive”.

As to `C=C[C@@H]1CN2CCC1C[C@@H]2[C@@H](O)c1ccnc2ccccc12` (some centres undefined), in the assay on WaGa, the Potency result is “inactive”.

For `O=S(=O)(CC1CS1)c1ccc(Oc2ccccc2)cc1` (centres undefined), the Potency with WaGa is 20900 nM (active).

As for `c1cc2c(cc1[C@H]1OC[C@H]3[C@H]1CO[C@H]3c1ccc3c(c1)OCO3)OCO2`, the Potency entry with WaGa is “inactive”.

Turning to `CCN(CC)C(=O)c1ccc(C2=CC3(CCNCC3)Oc3cccc(O)c32)cc1`, the Potency result with WaGa, with C33A, in the assay on CAOV3, in the assay on CASKI, in the assay on Es-2 and in the assay on HeLa was “inactive” throughout. In addition, the Potency entry in the assay on Hek293T, in the assay on JEG-3, in the assay on OV90, with PA-1, in the assay with SKOV3 and in the assay on Tov-21-G was “inactive” throughout. The Potency result in the assay on Tov112D was “inactive”.

For `CC(C)(C)c1cc(C=C(C#N)C#N)cc(Br)c1O`, the Potency result in the assay on WaGa was “inactive”.

Take `O=C(NCC1CCOCC1)c1cnc(Nc2ccc(Cl)cc2Cl)nc1C(F)(F)F`: the Potency entry in the assay with WaGa, in the assay with C33A, in the assay on CAOV3, in the assay with CASKI, in the assay on Es-2 and in the assay with HeLa was “inactive” in each case. Further, the Potency result in the assay on Hek293T, with JEG-3, in the assay with OV90, in the assay with PA-1, in the assay on SKOV3 and in the assay on Tov-21-G was “inactive” throughout. Besides, in the assay with Tov112D, the Potency entry was “inactive”.

Consider `O=[N+]([O-])c1ncc[nH]1`, for which the Potency entry in the assay on WaGa is “inactive”.

As to `COc1cc([C@@H]2c3cc4c(cc3[C@@H](O)C3COC(=O)C32)OCO4)cc(OC)c1O` (some centres undefined), the Potency in the assay on WaGa is 52.6 nM (active).

On to `O=C(N[C@H]1CN2CCC1CC2)c1ccc(Cl)cc1`, for which the Potency result in the assay with WaGa, in the assay with C33A, with CAOV3, in the assay on CASKI, in the assay on Es-2 and in the assay with HeLa was “inactive” in each case. In addition, the Potency entry with Hek293T, in the assay with JEG-3, with OV90, in the assay with PA-1, in the assay with SKOV3 and in the assay with Tov-21-G was “inactive” each time. Besides, in the assay with Tov112D, the Potency entry was “inactive”.

For `C[C@@]12OC(=O)[C@]1([C@@H](O)[C@@H]1C=CCCC1)NC(=O)[C@H]2CCCl`, the Potency in the assay with WaGa was 662 nM (active).

In the case of `C[C@](O)(COc1ccc(C#N)cc1)C(=O)Nc1ccc(C#N)c(C(F)(F)F)c1`, in the assay on WaGa, the Potency entry was “inactive”.

As to `CC[C@H]1C=CC=CC[C@@H](C)[C@H](O)[C@@](C)(O)C(=O)[C@@H](C)[C@H](O)[C@@H](C)C(=O)[C@@H](C)[C@H](O)[C@@H](C)C=CC(=O)O[C@@H]2[C@@H](C)[C@H](CC1)O[C@]1(CC[C@H](C)[C@H](C[C@@H](C)O)O1)[C@H]2C`, the Potency in the assay with WaGa was 662 nM (active).

For `CSCC[C@@H](NC(=O)[C@@H](Cc1ccccc1)NC(=O)CNC(=O)CNC(=O)[C@@H](N)Cc1ccc(O)cc1)C(=O)O`, the Potency result in the assay with WaGa was “inactive”.

For the molecule `O=C(Oc1ccc([N+](=O)[O-])cc1)N1CCC(C(O)(c2ccc3c(c2)OCO3)c2ccc3c(c2)OCO3)CC1`, the Potency result in the assay on WaGa, in the assay with C33A, in the assay on CAOV3, in the assay on CASKI, in the assay with Es-2 and in the assay with HeLa was “inactive” in each case. Moreover, the Potency entry in the assay on Hek293T, in the assay on JEG-3, in the assay on OV90, in the assay on PA-1, in the assay with SKOV3 and in the assay on Tov-21-G was “inactive” throughout. Moreover, the Potency entry in the assay on Tov112D is “inactive”.

With `O=c1[nH]c2ccccc2n1C1CCN(Cc2ccc(-c3[nH]c4cc5ncnc5cc4nc3-c3ccccc3)cc2)CC1`, in the assay with WaGa, the Potency entry is “inactive”.

Values taken from PubChem BioAssay (NCATS).
